Screens (PubChem)
This is a sample that favours compounds with a hit; in the whole collection about 3.8% have one here.
ADAM10 inh: inhibitors of human ADAM10; actives 0.62% (n = 370,000); O14672; inhibition, % at 7 µM; AID 720582; recombinant ADAM10, EDANS/DABCYL FRET peptide cleavage, 3 h;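 active = inhibition above a per-campaign cutoff equal to the mean of compounds falling between control-based bounds plus 3 SD, cut at about 20% in these data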
Ecoli rRNA inh: selective bacterial rRNA inhibition in E. coli. actives 1.6% (n = 350,000). AID 720706. E. coli WT GFP vs humanized-ribosome RFP mutants, fluorescence, 24 h; hits give low values; DMSO median 0, no signal -100. GFP signal change (wild-type ribosome), % (test concentration not listed);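 active = significant combined selectivity score with lowered wild-type GFP, culture density cut under 30%, mutant RFP and density less affected; inactive = any of these conditions unmet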
ADAM17 inh: inhibits human ADAM17. P78536. recombinant ADAM17, EDANS/DABCYL FRET peptide cleavage. inhibition, % at 6.95 µM. actives 0.83% (n = 370,000);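 active = inhibition above the mean of compounds lying between control limits plus 3 SD, set per campaign, cut at about 8.5% in these data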
KLK7 zymogen act: activates the human kallikrein-7 zymogen; P49862; purified proKLK7, EDANS-DABCYL substrate fluorescence; 100% is mature enzyme control, 0% vehicle; activation, % at 7 µM; actives 0.9% (n = 370,000);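 active = activation above the mean of all tested compounds plus 3 SD, computed per campaign excluding outliers beyond control limits, cut at about 13% in these data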
Target sequence (P49862 whole entry, looked up): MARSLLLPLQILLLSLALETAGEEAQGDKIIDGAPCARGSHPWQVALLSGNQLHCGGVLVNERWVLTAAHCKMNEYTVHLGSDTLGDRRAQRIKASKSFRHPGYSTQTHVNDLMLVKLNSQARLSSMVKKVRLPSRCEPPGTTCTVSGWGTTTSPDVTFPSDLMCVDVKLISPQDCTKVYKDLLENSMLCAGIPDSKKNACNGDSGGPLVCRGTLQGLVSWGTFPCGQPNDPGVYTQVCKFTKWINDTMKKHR
FGF22 binding: FGF22 (human) thermal shift binding; Q9HCT0; recombinant FGF22 thermal shift, SYPRO orange fluorescence; percent of sucrose octasulfate shift, DMSO zero; activity (Tm shift, normalised), % at 9.99 µM; actives 1.5% (n = 340,000); AID 651658;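 active = mean Tm shift, scaled 0 neutral to 100 positive control, at about 1.3% or above, every replicate too, limit read from the data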
Target sequence (Q9HCT0 whole entry, looked up): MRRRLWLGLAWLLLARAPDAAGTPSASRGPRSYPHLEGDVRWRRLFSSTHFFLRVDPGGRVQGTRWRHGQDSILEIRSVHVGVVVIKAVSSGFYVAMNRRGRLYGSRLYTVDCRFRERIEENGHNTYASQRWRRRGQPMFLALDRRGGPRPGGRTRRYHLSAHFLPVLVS
ADAM10 ctr: ADAM10 inhibition, counter-screen for ADAM17 exosite hits | recombinant ADAM10, EDANS/DABCYL FRET peptide cleavage, 3 h | actives 47% (n = 2,900) | AID 743256 | shares compounds with ADAM17 inh | inhibition, % at 6.95 µM;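 active = mean inhibition over the triplicate runs exceeds the activity threshold set in the earlier primary screen, cut at about 20% in these data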
ADAM17 confirm: confirmation of inhibitors of human ADAM17 | shares compounds with ADAM17 inh | recombinant ADAM17, EDANS/DABCYL QFRET peptide cleavage | inhibition, % at 6.95 µM | actives 65% (n = 2,900) | AID 743257;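 active = mean inhibition across replicates above the hit cutoff set in the primary screen, cut at about 8.5% in these data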
Numbers stand for hits.

How did CCC/C(O)=C1\C(=O)CCCC1=NC(C)C(=O)O (centres undefined) do in these assays?
ADAM10 inh: inactive; Ecoli rRNA inh: inactive; ADAM17 inh: 10; KLK7 zymogen act: inactive; ADAM10 ctr: inactive; ADAM17 confirm: inactive

What do the screens show for `COc1ccc(S(=O)(=O)N2CC[C@@H]3[C@@H](CO)Nc4ccc(-c5ccccc5F)cc4[C@@H]32)cc1`?
Ecoli rRNA inh: inactive; FGF22 binding: inactive

What do the screens show for `Cc1ccc(-c2c[n+](CC(=O)Nc3ccccc3C)c3n2CCC3)cc1`?
ADAM10 inh: inactive; ADAM17 inh: inactive; KLK7 zymogen act: inactive; FGF22 binding: inactive

Results for COc1ccc(C)cc1NC(=O)CN(C)S(=O)(=O)c1ccc2c(c1)CCCN2C(C)=O ?
ADAM10 inh: inactive; Ecoli rRNA inh: inactive; ADAM17 inh: 9.0; KLK7 zymogen act: inactive; FGF22 binding: inactive; ADAM10 ctr: inactive; ADAM17 confirm: inactive

Results for C[C@H](CO)N1C[C@H](C)[C@H](CN(C)C(=O)c2ccncc2)Oc2cc(/C=C/c3ccccc3)ccc2S1(=O)=O ?
Ecoli rRNA inh: inactive; FGF22 binding: inactive

Results for O=C(C[C@H]1C=C[C@@H](NS(=O)(=O)c2ccc(F)cc2)[C@H](CO)O1)NCc1ccccc1F ?
Ecoli rRNA inh: inactive

How did Cc1[nH]n(-c2ncc(-c3ccccc3)s2)c(=O)c1C(c1ccc(Br)cc1)C(C#N)C#N (centres undefined) do in these assays?
ADAM10 inh: inactive; Ecoli rRNA inh: inactive; ADAM17 inh: 8.7; KLK7 zymogen act: inactive; FGF22 binding: inactive; ADAM10 ctr: inactive; ADAM17 confirm: 12

How did CC=Cc1ccc2n(c1=O)C[C@H]1[C@H](CO)[C@@H](C(=O)NCC3CC3)N(C(=O)C3CCOCC3)[C@@H]21 (mixture of isomers) do in these assays?
Ecoli rRNA inh: inactive; FGF22 binding: inactive

Results for CCC(=O)N1C[C@@H](C)[C@@H](OC)CN(C)C(=O)c2ccc(NC(=O)C3CC3)cc2OC[C@H]1C ?
Ecoli rRNA inh: inactive; FGF22 binding: inactive

What do the screens show for `C[C@H]1CN([C@@H](C)CO)C(=O)c2cccc(NC(=O)C3CCCCC3)c2O[C@H]1CN(C)Cc1ccc(-c2ccccc2)cc1`?
Ecoli rRNA inh: inactive

What do the screens show for `COc1ccc(CN2C[C@H](C)[C@H](OC)CN(C)C(=O)c3cc(NC(=O)c4nc5ccccc5s4)ccc3OC[C@@H]2C)cc1`?
Ecoli rRNA inh: inactive; FGF22 binding: inactive

Results for COc1cc(SC)ccc1C(=O)NCCc1c[nH]c2ccccc12 ?
ADAM10 inh: inactive; Ecoli rRNA inh: inactive; ADAM17 inh: inactive; KLK7 zymogen act: inactive; FGF22 binding: inactive

What do the screens show for `Nc1ccccc1Sc1ccc(C(=O)c2ccccc2C(=O)O)cc1[N+](=O)[O-]`?
ADAM10 inh: inactive; Ecoli rRNA inh: inactive; ADAM17 inh: 9.0; KLK7 zymogen act: inactive; FGF22 binding: inactive; ADAM10 ctr: inactive; ADAM17 confirm: inactive

What do the screens show for `O=C(Cn1c(-c2ccccc2)noc1=O)Nc1ccc(N2CCCCCC2)cc1`?
ADAM10 inh: inactive; ADAM17 inh: 11.1; KLK7 zymogen act: inactive; ADAM10 ctr: 23.9; ADAM17 confirm: 16.8

What do the screens show for `CS(=O)(=O)c1ccc(Nc2nc(C(N)Cc3ccc(F)cc3)cs2)cc1` (centres undefined)?
ADAM10 inh: inactive; Ecoli rRNA inh: inactive; ADAM17 inh: inactive; KLK7 zymogen act: inactive; FGF22 binding: inactive

Results for CCOc1ccc(-n2c(SCC(=O)Nc3ccccc3-c3ccccc3)nnc2-c2ccccc2)cc1 ?
ADAM10 inh: inactive; ADAM17 inh: 9.6; KLK7 zymogen act: inactive; ADAM10 ctr: 38; ADAM17 confirm: 20

How did NS(=O)(=O)c1ccc(N/N=C2/CCCCC2C2CCCCC2)c([N+](=O)[O-])c1 (centres undefined) do in these assays?
ADAM10 inh: inactive; ADAM17 inh: 11.7; KLK7 zymogen act: inactive; FGF22 binding: inactive; ADAM10 ctr: inactive; ADAM17 confirm: 8.7

What do the screens show for `CO[C@H]1CN(C)C(=O)c2cc(NC(C)=O)ccc2OC[C@@H](C)N(C(=O)c2ccncc2)C[C@H]1C`?
Ecoli rRNA inh: inactive; FGF22 binding: inactive

How did COc1ccc(N(C)S(=O)(=O)c2cccc(C(=O)Nc3ccc4c(c3)OCCO4)c2)cc1 do in these assays?
ADAM10 inh: inactive; Ecoli rRNA inh: inactive; ADAM17 inh: 11; KLK7 zymogen act: inactive; FGF22 binding: 43; ADAM10 ctr: 24; ADAM17 confirm: 13

Results for CCN(CC)CCOCCOc1cc(C)c(Cl)c(C)c1 ?
ADAM10 inh: inactive; ADAM17 inh: inactive; KLK7 zymogen act: inactive

What do the screens show for `O=C(C[C@H]1CC[C@H]2[C@@H](COC[C@@H](O)CN2C(=O)Nc2cccc(Cl)c2)O1)NCC1CCCCC1`?
Ecoli rRNA inh: inactive; FGF22 binding: inactive

Results for OCCCn1c(C2CCCN2c2nc(-c3ccc(Cl)cc3)cs2)nc2cc(Cl)c(Cl)cc21 (centres undefined) ?
ADAM10 inh: inactive; Ecoli rRNA inh: inactive; ADAM17 inh: 9.1; KLK7 zymogen act: inactive; FGF22 binding: inactive; ADAM10 ctr: 27; ADAM17 confirm: 12

What do the screens show for `O=C(CN1c2ccccc2Sc2ccccc21)NNC(=O)Nc1cccc(Cl)c1`?
ADAM10 inh: inactive; ADAM17 inh: 8.8; KLK7 zymogen act: inactive; FGF22 binding: inactive; ADAM10 ctr: inactive; ADAM17 confirm: 8.9

Results for CCCN1CCN(C(=O)c2ccc3nc(CC)c(CC)nc3c2)CC1 ?
ADAM10 inh: inactive; Ecoli rRNA inh: inactive; ADAM17 inh: inactive; KLK7 zymogen act: inactive; FGF22 binding: inactive

How did Cn1cccc1/C=N/NC(=O)c1sc2cc(Cl)ccc2c1Cl do in these assays?
ADAM10 inh: inactive; Ecoli rRNA inh: inactive; ADAM17 inh: inactive; KLK7 zymogen act: inactive; FGF22 binding: inactive

Results for CO[C@@H]1CN(C)C(=O)c2ccc(NC(=O)c3cnccn3)cc2OC[C@@H](C)N(C)C[C@H]1C ?
Ecoli rRNA inh: inactive

What do the screens show for `C=CCNc1cccc(Br)c1`?
ADAM10 inh: inactive; Ecoli rRNA inh: inactive; ADAM17 inh: 9.1; KLK7 zymogen act: inactive; FGF22 binding: inactive; ADAM10 ctr: inactive; ADAM17 confirm: inactive

What do the screens show for `COC(=O)[C@H](C(C)C)N(CCCc1cn(CC2CCCCC2)nn1)S(=O)(=O)c1ccc(F)cc1Br`?
ADAM10 inh: inactive; ADAM17 inh: 11; KLK7 zymogen act: inactive; ADAM10 ctr: 26; ADAM17 confirm: 14
